Reference: PubChem BioAssay (EPA / NIEHS)
The source made the active and inactive calls. Rule for the calls: active = hit-call score of the fitted dose curve at least 0.9, where 1 is the maximum; inactive = score below 0.9.

read-out: Collagen IV, COL4A1 (gene 1282); assay: BSK_MyoF_CollagenIV: BioMAP Diversity Plus: MyoF Assay for Collagen IV Biomarker Activity (AID 2284247); conditions: primary human lung fibroblasts
Outline: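 Activity is scored as a signal increase over DMSO in an ELISA for Collagen IV, measured on human lung fibroblasts at 24 h after chemical treatment. Cytotoxicity is checked in parallel cultures by sulforhodamine B total-protein staining.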

Row | SMILES | outcome | AC50
1 | Oc1cccc(-c2ccccc2)c1 | inactive | 
2 | NC(=O)CCl | inactive | 
3 | CCOP(=O)(OCC)SCCSCC | inactive | 
4 | CCOC(=O)CC(=O)CCl | inactive | 
5 | CCN(CC)C(=O)C(Cl)=C(C)OP(=O)(OC)OC | inactive | 
6 | Cc1ccc(OP(=O)(Oc2ccc(C)cc2C)Oc2ccc(C)cc2C)c(C)c1 | inactive | 
7 | N#CCCC(Br)(C#N)CBr (configuration not stated) |  | 0.914 µM (active)
8 | CC(C)=CC1C(C(=O)OCc2cccc(Oc3ccccc3)c2)C1(C)C (configuration not stated) | inactive | 
9 | O=S(=O)(c1ccc(Cl)cc1)c1cc(Cl)c(Cl)cc1Cl | inactive | 
10 | O=C(O)COc1cc(Cl)c(Cl)cc1Cl | inactive | 
11 | O=[N+]([O-])c1ccc(Nc2ccccc2)cc1 | inactive | 
12 | Cc1cc(Cl)ccc1N | inactive | 
13 | CCC(C)(C#N)N=NC(C)(C#N)CC (configuration not stated) | inactive | 
14 | Cc1ccc2nc3sc(=O)sc3nc2c1 | inactive | 
15 | O=c1oc2ccccc2c(O)c1C(CC(O)c1ccc(-c2ccc(Br)cc2)cc1)c1ccccc1 (configuration not stated) |  | 5.33 µM (active)
16 | O=S(=O)(C(Cl)(Cl)Cl)C(Cl)(Cl)Cl |  | 2.53 µM (active)
17 | CCOP(=O)(OCC)OC(=CCl)c1ccc(Cl)cc1Cl | inactive | 
18 | Oc1ccc(Cc2ccc(O)cc2)cc1 | inactive | 
19 | CC(C=O)Cc1ccc2c(c1)OCO2 (configuration not stated) | inactive | 
20 | CCOC(=O)CCN(SN(C)C(=O)Oc1cccc2c1OC(C)(C)C2)C(C)C | inactive | 
21 | O=C(CCl)NCO | inactive | 
22 | CC(C)N(C(=O)CCl)c1ccccc1 |  | 4.16 µM (active)
23 | Cc1ccccc1OP(=O)(Oc1ccccc1)Oc1ccccc1 | inactive | 
24 | Oc1c(Br)cc(Br)cc1Br |  | 20 µM (active)
25 | COCC(=O)N(c1c(C)cccc1C)[C@H](C)C(=O)OC | inactive | 
26 | Cc1cc(Cl)ccc1OC(C)C(=O)O (configuration not stated) | inactive | 

read-out: Plasminogen activator inhibitor-1 (PAI1), SERPINE1 (gene 5054); assay: BSK_MyoF_PAI1: BioMAP Diversity Plus: MyoF Assay for Plasminogen activator inhibitor-1 (PAI1) Biomarker Activity (AID 2284256); conditions: primary human lung fibroblasts;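 for outcome: PAI-1 protein level measured by ELISA in fibroblast cultures; PAI-1 read 24 h after compound addition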
Outline: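 ELISA read-out of PAI-1 from primary human lung fibroblast cultures 24 h after dosing; gain-of-signal fit versus DMSO control.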

Row | SMILES | outcome | AC50
27 | Oc1cccc(-c2ccccc2)c1 | inactive | 
28 | NC(=O)CCl | inactive | 
29 | CCOP(=O)(OCC)SCCSCC | inactive | 
30 | CCOC(=O)CC(=O)CCl | inactive | 
31 | CCN(CC)C(=O)C(Cl)=C(C)OP(=O)(OC)OC | inactive | 
32 | Cc1ccc(OP(=O)(Oc2ccc(C)cc2C)Oc2ccc(C)cc2C)c(C)c1 | inactive | 
33 | N#CCCC(Br)(C#N)CBr (configuration not stated) |  | 26.4 µM (active)
34 | CC(C)=CC1C(C(=O)OCc2cccc(Oc3ccccc3)c2)C1(C)C (configuration not stated) | inactive | 
35 | O=S(=O)(c1ccc(Cl)cc1)c1cc(Cl)c(Cl)cc1Cl | inactive | 
36 | O=C(O)COc1cc(Cl)c(Cl)cc1Cl | inactive | 
37 | O=[N+]([O-])c1ccc(Nc2ccccc2)cc1 | inactive | 
38 | Cc1cc(Cl)ccc1N | inactive | 
39 | CCC(C)(C#N)N=NC(C)(C#N)CC (configuration not stated) | inactive | 
40 | Cc1ccc2nc3sc(=O)sc3nc2c1 | inactive | 
41 | O=c1oc2ccccc2c(O)c1C(CC(O)c1ccc(-c2ccc(Br)cc2)cc1)c1ccccc1 (configuration not stated) |  | 3.64 µM (active)
42 | O=S(=O)(C(Cl)(Cl)Cl)C(Cl)(Cl)Cl |  | 3.03 µM (active)
43 | CCOP(=O)(OCC)OC(=CCl)c1ccc(Cl)cc1Cl | inactive | 
44 | Oc1ccc(Cc2ccc(O)cc2)cc1 | inactive | 
45 | CC(C=O)Cc1ccc2c(c1)OCO2 (configuration not stated) | inactive | 
46 | CCOC(=O)CCN(SN(C)C(=O)Oc1cccc2c1OC(C)(C)C2)C(C)C | inactive | 
47 | O=C(CCl)NCO | inactive | 
48 | CC(C)N(C(=O)CCl)c1ccccc1 |  | 3.09 µM (active)
49 | Cc1ccccc1OP(=O)(Oc1ccccc1)Oc1ccccc1 |  | 13.5 µM (active)
50 | Oc1c(Br)cc(Br)cc1Br | inactive | 
51 | COCC(=O)N(c1c(C)cccc1C)[C@H](C)C(=O)OC | inactive | 
52 | Cc1cc(Cl)ccc1OC(C)C(=O)O (configuration not stated) | inactive | 
